Data from PubChem BioAssay (NCI).
About 79,000 compounds went through this panel and 15% of them were active in at least one assay; those are over-represented in the sample as a whole. Active and inactive are the calls of the source. No stated cut-off is given here; in the data, active means growth inhibition above about 70%; inactive means the rest.

Legend:
[1] = NCI Yeast Anticancer Drug Screen. Data for the rad50 strain (AID 155);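 further: 0% = growth of vehicle-only cultures of the same strain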; settings: S. cerevisiae rad50 strain growth inhibition; at 50.0 µM; hits give high values
Method in brief: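 Growth of the mutant yeast was measured after compound exposure and referenced to vehicle-treated cultures.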

[2] = NCI Yeast Anticancer Drug Screen. Data for the mec2-1 strain (AID 157); settings: S. cerevisiae mec2-1 strain, at 50.0 µM, hits give high values
Method in brief: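 Readout is yeast growth inhibition, normalised to vehicle-treated controls, in the mec2-1 strain exposed to compound.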

[3] = NCI Yeast Anticancer Drug Screen. Data for the sgs1 mgt1 strain (AID 161);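 further: 0% = growth of cultures given vehicle only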; settings: S. cerevisiae sgs1 mgt1 strain, at 50.0 µM, hits give high values
Method in brief: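 Percent growth inhibition was derived by comparing compound-exposed mutant yeast with vehicle-exposed cultures. The strain carries alterations in DNA damage repair.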

[4] = NCI Yeast Anticancer Drug Screen. Data for the cln2 rad14 strain (AID 165);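 further: 0% = growth equal to vehicle treated cultures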; settings: S. cerevisiae cln2 rad14 strain, at 50.0 µM, hits give high values
Method in brief: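 Relative to vehicle controls, growth inhibition of compound-treated cln2 rad14 yeast was recorded.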

[5] = NCI Yeast Anticancer Drug Screen. Data for the bub3 strain (AID 167); settings: S. cerevisiae bub3 mutant strain, at 50.0 µM, hits give high values
Method in brief: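 Whole-cell yeast assay. The mutant strain was incubated with compounds, and growth inhibition was determined by comparison with vehicle-treated cells.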

[6] = NCI Yeast Anticancer Drug Screen. Data for the mlh1 rad18 strain (AID 175); settings: S. cerevisiae mlh1 rad18 strain growth inhibition; at 50.0 µM; hits give high values
Method in brief: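 Test agents were incubated with a yeast strain of defined genotype (DNA damage repair defect). Inhibition of growth was derived by comparison with vehicle-exposed cultures.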

Measured: growth inhibition

OC1(c2ccccc2)C2CCN(CC2)C1CN1CCOCC1 (centres undefined)
inactive: [1] -23.6% | [2] -30.7% | [3] -20.6% | [4] 4.05% | [5] 13.3% | [6] 7.95%

COC(=O)C1C(=O)NC2(C)CC1c1ccccc1O2 (centres undefined)
inactive: [1] -28% | [2] -11.7% | [3] -30.8% | [4] 8% | [5] -12.5% | [6] -1.45%

CCOP(=O)(NC(C)(C)C)OCC
inactive: [1] -15.1% | [2] -54% | [3] -21.4% | [4] 8% | [5] -26.1% | [6] -12.8%

CCN(CC)P(=O)(N1CC1(C)C)N1CC1(C)C (centres undefined)
inactive: [1] 1.85% | [2] 0.75% | [3] 1.4% | [4] 2.35% | [5] -4.6% | [6] 1.35%

Cc1ccc(S(N)(=O)=O)cc1
inactive: [1] 22% | [2] -5.05% | [3] 5.8% | [4] -8.25% | [5] 12.8% | [6] 18.8%

O=c1sc2ccccc2n1CC1CS1 (centres undefined)
inactive: [1] 22.4% | [2] -10.1% | [3] -8.75% | [4] 5.25% | [5] -27.1% | [6] -0.25%

O=C(O)[C@H](O)[C@@H](O)C(=O)O.[Pb]
inactive: [1] 7.05% | [2] -4.35% | [3] -2.9% | [4] -36.9% | [5] 6.85% | [6] -9.2%

O=C(CCSCCC(=O)N/N=C/c1ccc(N(CCCl)CCCl)cc1)N/N=C\c1ccc(N(CCCl)CCCl)cc1
inactive: [1] 7% | [2] 3.85% | [3] 9.35% | [4] -6.4% | [5] -9.45% | [6] 16.6%

CC(C)(C)C(=O)CP(=O)(O)O (tested in a mixture with another compound)
inactive: [1] 24.1% | [2] -4.45% | [3] 1.5% | [4] 14.7% | [5] 10.2% | [6] 15.3%

CCN(CC)CCO
inactive: [1] -4.1% | [2] -4.9% | [3] -9.6% | [4] 7.05% | [5] 15.2% | [6] -23.6%

CCCc1ccc(CCN)cc1
inactive: [1] -8.55% | [2] -9% | [3] -15.1% | [4] -9.45% | [5] -2.3% | [6] -23.2%

Nc1ccc2c(c1)Cc1cc(N)ccc1-2
inactive: [1] 60.2% | [2] 15.3% | [3] 57% | [4] -3.75% | [5] 37% | [6] 12.1%

CC1=C(C)C(=O)OC(C(C)(O)C2(O)CCC3(O)C4CC(Cl)C5(O)C(O)C=CC(=O)C5(C)C4CCC32C)C1 (centres undefined)
inactive: [1] 7.8% | [2] -37.3% | [3] -18.7% | [4] -3.2% | [5] -15.9% | [6] -52.2%

Nc1ccc(P(=O)(O)O)cc1
inactive: [1] -7.8% | [2] -9.55% | [3] -11.7% | [4] -36.1% | [5] -1.05% | [6] -3.95%

CC1=C2C(=O)C(C)(C)C=C2C(=O)[C@](C)(O)C12CC2
inactive: [1] 66.4% | [2] 47.1% | [3] 68% | [4] 55.2% | [5] -5.95% | [6] 5.4%

N.N.N.O=[N+]([O-])[O-].O=[N+]([O-])[O-].O=[N+]([O-])[O-].O=[N+]([O-])[O-].[Co+3]
inactive: [1] 11.6% | [2] 20.7% | [3] 25.5% | [4] 31.3% | [5] 11.8% | [6] -1.35%

CCCC[S][Hg][I]
inactive: [4] 38.9%
active: [1] 92.5% | [2] 98.7% | [3] 97.9% | [5] 99.1% | [6] 98.8%

CCOC(=O)OC1(c2ccccc2)CCN(C)CC1
inactive: [1] -12.2% | [2] 5.75% | [3] -4.55% | [4] 34.3% | [5] 21.4% | [6] 21.4%

Cc1ccccc1-n1c(C)nc2ccccc2c1=O
inactive: [1] -29.3% | [2] -30.7% | [3] -1.35% | [4] 11.6% | [5] 1.5% | [6] -20.7%

CCCCCCNC1C=CCC1 (centres undefined)
inactive: [1] -5.75% | [2] -2.55% | [3] -10.9% | [4] -15.6% | [5] 5.15% | [6] 4.25%

NCCn1ccc2ccccc21
inactive: [1] 8.2% | [2] -21.2% | [3] 5.35% | [4] 7.35% | [5] -0.4% | [6] 18.2%

O=[N+]([O-])c1ccc(/C=C/c2cc(Cl)ccc2S(=O)(=O)F)c(Cl)c1
inactive: [1] 2.6% | [2] -0.85% | [3] 6.8% | [4] 13.4% | [5] 12.9% | [6] -4.35%

Cc1csc2sc3ccccc3[n+]12
inactive: [1] 5.75% | [2] -6.85% | [3] -0.5% | [4] -5.8% | [5] -11.9% | [6] -34.1%

NS(=O)(=O)c1cc(N(CCCl)CCCl)c([N+](=O)[O-])cc1[N+](=O)[O-]
inactive: [1] -72.8% | [2] -36.8% | [3] -12.5% | [4] 2.1% | [5] -16.1% | [6] -34.5%

S=P(N1CCCCC1)(N1CCCCC1)N1CCCCC1
inactive: [1] -6.95% | [2] -6.8% | [3] -3.15% | [4] -17.8% | [5] -4.2% | [6] -7.1%

COc1ccc2c(c[n+](C)c3c4cc5c(cc4ccc23)OCO5)c1OC
inactive: [1] 0.2% | [2] -6.25% | [3] 5.6% | [4] 14% | [5] -6.5% | [6] 0.6%

Oc1ccccc1C=NCCN=Cc1ccccc1O.[Zn+2]
inactive: [1] -29.2% | [2] -2.2% | [3] -25.1% | [4] -53.8% | [5] -7.8% | [6] -17.9%

Cc1ccc2[nH]cc(CCN)c2c1
inactive: [1] -5.9% | [2] -53.1% | [3] -5.4% | [4] 21.8% | [5] -19.8% | [6] -27.5%

Cc1cc(C)c(CCN(C)C)c(C)c1C
inactive: [1] 8.7% | [2] 0.65% | [3] 4.95% | [4] 1.75% | [5] 1% | [6] 23.4%

ClC1OC(Cl)(Cl)C(Cl)(Cl)OC1(Cl)Cl (centres undefined)
inactive: [1] 7.7% | [2] 3.75% | [3] 35% | [4] -4.25% | [5] 18.8% | [6] 45.9%

CN(/N=C/c1ccnc2ccccc12)c1c([N+](=O)[O-])cc([N+](=O)[O-])cc1[N+](=O)[O-]
inactive: [1] -0.25% | [2] -4.65% | [3] -18.8% | [4] 18.9% | [5] -10% | [6] -8.4%

COC(=O)C[N+]1(C)C2CCC1CC(O)C2 (centres undefined)
inactive: [1] 1.5% | [2] 2.75% | [3] 0.55% | [4] -23.3% | [5] -17.1% | [6] 9.95%

S=P12OCCC(CO1)O2 (centres undefined)
inactive: [1] 8.2% | [2] -9.35% | [3] 3.85% | [4] -23.8% | [5] -8.15% | [6] -3.15%

CC1CCCCN1 (centres undefined)
inactive: [1] 5.35% | [2] -1% | [3] -9.85% | [4] 10.2% | [5] 13.5% | [6] 2.85%

OC1(c2ccccc2)N=C(c2ccccc2)c2ccccc2-n2cccc21 (centres undefined)
inactive: [1] 0.95% | [2] -24.8% | [3] -14.5% | [4] 0.75% | [5] -0.95% | [6] -1.3%

CN(C)C(=O)C(CC[N+](C)(C)C)(c1ccccc1)c1ccccc1
inactive: [1] 8.65% | [2] 5.5% | [3] 5.55% | [4] 24.7% | [5] -3.9% | [6] -10.1%

CNc1cccc2ccccc12
inactive: [1] -3.3% | [2] -14.1% | [3] -54.5% | [4] -36.5% | [5] -28.6% | [6] -0.35%

O=C1Cc2ccccc2C(=O)N1CCN1CCOCC1
inactive: [1] 4.05% | [2] -14.2% | [3] -3.95% | [4] 1.55% | [5] -1.5% | [6] 1.55%

CCOP(=O)(OCC)O/N=C(/CC)c1ccccc1
inactive: [1] 5.35% | [2] -8.75% | [3] 11.4% | [4] -13.4% | [5] -1.55% | [6] -12.1%
